Reference: PubChem BioAssay (Tox21)
Values without a mark were called inactive. Records with an inconclusive call do not appear. Where a call stands in place of a potency, no number is given. Calls of active or inactive are those of the source. Unless noted, the call rests on the fitted dose curve; in most records, active means well fitted curve in the direction sought with a large enough effect in the repeat runs; inconclusive means weak or mixed curves; inactive means no such curve, though single readings can be large; an effect the other way counts as inactive or inconclusive.

Legend:
[1] = qHTS assay for small molecules that induce genotoxicity in human embryonic kidney cells expressing luciferase-tagged ATAD5 (AID 651632); further: nearly all actives have a fitted effect of over 15% in size
Method in brief: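 Quantitative HTS in HEK293T expressing luciferase-tagged ATAD5, whose levels rise upon DNA damage. Exposure ran 16 hr at 37C and 5% CO2, with luminescence read 30 min after Amplite addition at room temperature.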

[2] = qHTS assay for small molecule disruptors of the mitochondrial membrane potential - cell viability (AID 720634; calls by dose curve; further: nearly all actives have a fitted effect of over 20% in size; further: potency means the concentration at half of the fitted maximal effect)
Method in brief: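 ATP-based luminescent viability readout (CellTiter-Glo, 30 min, room temperature) in HepG2 cells multiplexed with the m-MPI membrane potential dye; compound exposure lasted 1 hr at 37 C.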

[3] = qHTS assay for small molecule disruptors of the mitochondrial membrane potential (AID 720635); further: potency means the concentration at half of the fitted maximal effect
Method in brief: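 HepG2 cells exposed to compound 1 hr at 37C, then Mito-MPS dye 30 min. Ratio read of aggregate (540/590 nm) versus monomer (490/535 nm) fluorescence.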

[4] = qHTS assay to test for compound auto fluorescence at 590 nm (red) in HepG2 cells (AID 720674)
Method in brief: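 Fluorescence at 590 nm emission following 540 nm excitation was recorded from HepG2 wells one hour after compound transfer, with DMSO-only wells as vehicle and Rose Bengal sodium equivalency as the scale.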

[5] = qHTS assay to test for compound auto fluorescence at 535 nm (green) in HepG2 cells (AID 720675)
[6] = qHTS assay to test for compound auto fluorescence at 460 nm (blue) in HEK293 cells (AID 720678)
Method in brief: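 Triamterene serves as the blue fluorophore standard. Compound signal at 405/460 nm is read in HEK293 wells (2,000 cells, 10% dialyzed FBS) after overnight treatment at 37C.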

[7] = qHTS assay to test for compound auto fluorescence at 535 nm (green) in HEK293 cells (AID 720680)
[8] = qHTS assay to test for compound auto fluorescence at 460 nm (blue) in HEK293 cell free culture (AID 720681)
Method in brief: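 Compounds were added to cell-free DMEM with 10% FBS and fluorescence read directly. The blue channel used 405 nm excitation and 460 nm emission, with triamterene as the reference fluorophore.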

[9] = qHTS assay to test for compound auto fluorescence at 535 nm (green) in HEK293 cell free culture (AID 720682)
Method in brief: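 Green-label autofluorescence (485 nm excitation, 535 nm emission) measured on compound added to cell-free culture medium (DMEM, 10% FBS). Output is expressed relative to fluorescein.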

[10] = qHTS assay to test for compound auto fluorescence at 590 nm (red) in HEK293 cell free culture (AID 720683)
Method in brief: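 Cell-free wells of DMEM with 10% FBS received compound, and intrinsic fluorescence was read at excitation/emission 540/590 nm. Values expressed as equivalence to Rose Bengal sodium.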

[11] = qHTS assay to test for compound auto fluorescence at 590 nm (red) in HepG2 cell free culture (AID 720684)
Method in brief: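 Auto fluorescence equivalency versus Rose Bengal sodium, red channel Ex/Em 540/590 nm; compounds in cell-free MEM/10% FBS; DMSO vehicle control.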

[12] = qHTS assay to test for compound auto fluorescence at 460 nm (blue) in HepG2 cell free culture (AID 720685)
Method in brief: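 Cell-free plates of MEM plus 10% FBS received 23 nL compound or DMSO vehicle; blue-channel (405/460 nm) intensity scored against triamterene as reference fluorophore.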

[13] = qHTS assay to test for compound auto fluorescence at 535 nm (green) in HepG2 cell free culture (AID 720686)
[14] = qHTS assay to test for compound auto fluorescence at 460 nm (blue) in HepG2 cells (AID 720687)
Method in brief: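 HepG2 cells in MEM with 10% FBS, attached overnight at 37 C, were exposed to compound or DMSO for 1 hr at 37 C, 5% CO2. Blue fluorescence was read at 405/460 nm, with triamterene as reference fluorophore.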

[15] = biological target: Glucocorticoid receptor (Homo sapiens) (UniProt P04150); assay: qHTS assay to identify small molecule agonists of the glucocorticoid receptor (GR) signaling pathway (AID 720691; active means well fitted activation curve with a large enough effect in the signal ratio in the repeat runs, not every such curve was filed as active; the % refers to the signal ratio); details: GR-bla HeLa, beta-lactamase reporter ratio, 18 h; activation: at 62.4 µM (top of the series)
Method in brief: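 Cells: GR-bla HeLa, endogenous GR with stably integrated GRE-beta-lactamase reporter. Treatment 18 h, 37 C, compounds delivered in DMSO. Detection via LiveBLAzer B/G FRET substrate, 2 h RT, fluorescence intensity.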

[16] = qHTS assay for small molecule agonists of the p53 signaling pathway - cell viability (AID 651633; calls by dose curve; further: nearly all actives have a fitted effect of over 30% in size; further: potency means the concentration at half of the fitted maximal effect)
Method in brief: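 p53RE-bla cells were treated with compound for 16 hours at 37 C. Cytotoxicity was then measured as CellTiter-Glo luminescence after 30 min at room temperature.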

[17] = qHTS assay for small molecules that induce genotoxicity in human embryonic kidney cells expressing luciferase-tagged ATAD5 - cell viability (AID 651634; calls by dose curve; further: nearly all actives have a fitted effect of over 25% in size; further: potency means the concentration at half of the fitted maximal effect)
Method in brief: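 After 15.5 hr incubation with compound at 37C, 5% CO2, HEK293T ATAD5-luciferase cells received CellTiter-Fluor reagent; fluorescence intensity was quantified following 30 min at 37C.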

[18] = qHTS assay to test for compound auto fluorescence at 590 nm (red) in HEK293 cells (AID 720679)
Method in brief: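 We plated HEK293 cells in 10% dialyzed FBS medium, let them adhere for 4-5 hr, then added 23 nL compound. Overnight at 37C and 5% CO2 preceded fluorescence measurement at 540/590nm.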

[19] = biological target: Glucocorticoid receptor (Homo sapiens) (UniProt P04150); assay: qHTS assay to identify small molecule antagonists of the glucocorticoid receptor (GR) signaling pathway (AID 720692; active means well fitted inhibition curve with a large enough effect in the signal ratio in the repeat runs, not every such curve was filed as active; the % refers to the signal ratio; further: potency means the concentration at half of the fitted maximal effect)
Method in brief: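 Quantitative HTS in antagonist format: HeLa cells expressing endogenous GR and a stably integrated GRE-bla reporter, stimulated with 5 nM dexamethasone (final) alongside test compounds for 18 h.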

Chain of Glucocorticoid receptor (Homo sapiens) (P04150 whole entry, looked up): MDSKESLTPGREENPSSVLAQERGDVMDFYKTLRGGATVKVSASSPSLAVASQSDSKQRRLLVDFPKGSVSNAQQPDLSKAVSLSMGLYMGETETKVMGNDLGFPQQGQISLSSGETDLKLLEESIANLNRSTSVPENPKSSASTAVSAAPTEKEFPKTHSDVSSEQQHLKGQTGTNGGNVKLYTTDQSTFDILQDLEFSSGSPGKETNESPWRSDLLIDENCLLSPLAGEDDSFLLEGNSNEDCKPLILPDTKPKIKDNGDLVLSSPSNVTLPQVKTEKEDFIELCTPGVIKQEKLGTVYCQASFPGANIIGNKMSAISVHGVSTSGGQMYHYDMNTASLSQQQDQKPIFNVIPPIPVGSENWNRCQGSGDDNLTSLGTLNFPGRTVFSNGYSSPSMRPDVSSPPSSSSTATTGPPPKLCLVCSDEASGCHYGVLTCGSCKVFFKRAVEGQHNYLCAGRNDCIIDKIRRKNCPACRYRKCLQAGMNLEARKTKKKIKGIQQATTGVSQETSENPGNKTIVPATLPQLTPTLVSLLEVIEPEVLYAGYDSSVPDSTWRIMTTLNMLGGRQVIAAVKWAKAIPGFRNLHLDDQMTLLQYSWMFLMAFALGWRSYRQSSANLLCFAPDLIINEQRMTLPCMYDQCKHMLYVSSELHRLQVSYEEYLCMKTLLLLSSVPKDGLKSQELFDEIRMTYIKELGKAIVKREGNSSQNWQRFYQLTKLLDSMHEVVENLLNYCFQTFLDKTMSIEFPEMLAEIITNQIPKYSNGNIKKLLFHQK

SMILES: Nc1ccccc1O
- Potency [1]: inactive
- Potency [2]: inactive
- Potency [3]: 60.3 µM (active)
- Potency [4]: inactive
- Potency [5]: inactive
- Potency [6]: inactive
- outcome [7]: inactive
- Potency [8]: inactive
- outcome [9]: inactive
- Potency [10]: inactive
- Potency [11]: inactive
- Potency [12]: inactive
- Potency [13]: inactive
- Potency [14]: inactive
- Potency [15]: inactive

SMILES: O=[N+]([O-])c1cc([N+](=O)[O-])c2ccc(S(=O)(=O)O)cc2c1O
- Potency [16]: inactive
- Potency [17]: 21.6 µM (active)
- Potency [2]: inactive
- Potency [3]: inactive
- Potency [4]: inactive
- Potency [5]: inactive
- Potency [6]: inactive
- Potency [18]: inactive
- outcome [7]: inactive
- Potency [8]: inactive
- outcome [9]: inactive
- Potency [10]: inactive
- Potency [11]: inactive
- Potency [12]: inactive
- Potency [13]: inactive
- Potency [14]: inactive

SMILES: CCCN(CCC)c1c([N+](=O)[O-])cc(C(F)(F)F)c(N)c1[N+](=O)[O-]
- Potency [1]: inactive
- Potency [16]: 30.5 µM (active)
- Potency [3]: 4.31 µM (active)
- Potency [4]: inactive
- Potency [5]: inactive
- Potency [6]: inactive
- Potency [18]: inactive
- outcome [7]: inactive
- Potency [8]: inactive
- outcome [9]: inactive
- Potency [10]: inactive
- Potency [11]: inactive
- Potency [12]: inactive
- Potency [14]: inactive

SMILES: O=Cc1cc(O)ccc1Br
- Potency [1]: inactive
- Potency [17]: inactive
- Potency [2]: inactive
- Potency [3]: 62 µM (active)
- Potency [5]: inactive
- Potency [6]: inactive
- Potency [18]: inactive
- outcome [7]: inactive
- Potency [8]: inactive
- outcome [9]: inactive
- Potency [10]: inactive
- Potency [11]: inactive
- Potency [12]: inactive
- Potency [13]: inactive
- Potency [14]: inactive
- Potency [15]: inactive

SMILES: CCCC(c1cc(C(C)(C)C)c(O)cc1C)c1cc(C(C)(C)C)c(O)cc1C
- Potency [16]: 17.4 µM (active)
- Potency [17]: 31 µM (active)
- Potency [2]: 39 µM (active)
- Potency [3]: 3.9 µM (active)
- Potency [4]: inactive
- Potency [5]: inactive
- Potency [6]: inactive
- Potency [18]: inactive
- outcome [7]: inactive
- Potency [8]: inactive
- outcome [9]: inactive
- Potency [10]: inactive
- Potency [11]: inactive
- Potency [12]: inactive
- Potency [13]: inactive
- Potency [14]: inactive

SMILES: COc1c(C)c2c(c(O)c1C/C=C(\C)CCC(=O)O)C(=O)OC2
- Potency [1]: inactive
- Potency [17]: 0.202 µM (active)
- Potency [2]: inactive
- fluorescence, relative to Rose Bengal [4]: 0.0782% [at 18.6 µM]
- fluorescence, % of fluorescein control [5]: 0.0327% [at 18.6 µM]
- fluorescence, % of triamterene [6]: -0.0265% [at 18.6 µM]
- fluorescence, % of fluorescent control [18]: 0.167% [at 18.6 µM]
- fluorescence, % of fluorescein [7]: -0.0651% [at 18.6 µM]
- fluorescence, % of fluorescent control [8]: -0.004% [at 18.6 µM]
- activity change [9]: -0.148% [at 18.6 µM]
- fluorescence, % of fluorescent control [10]: 0.195% [at 18.6 µM]
- fluorescence, % of Rose Bengal [11]: 0.0127% [at 18.6 µM]
- fluorescence, % of fluorescent control [12]: 0.227% [at 18.6 µM]
- fluorescence, % of fluorescein control [13]: -0.0501% [at 18.6 µM]
- fluorescence, % of fluorescent control [14]: -0.0404% [at 18.6 µM]

SMILES: O=C(Nc1cccc([N+](=O)[O-])c1)c1cc2ccccc2cc1O
- Potency [1]: inactive
- Potency [16]: 3.86 µM (active)
- Potency [3]: 0.154 µM (active)
- Potency [4]: inactive
- Potency [5]: inactive
- Potency [6]: inactive
- Potency [18]: inactive
- outcome [7]: inactive
- Potency [8]: inactive
- outcome [9]: inactive
- Potency [10]: inactive
- Potency [11]: inactive
- Potency [12]: inactive
- Potency [14]: inactive

SMILES: Cc1cc(N)c(S(=O)(=O)O)cc1Cl
- Potency [16]: inactive
- Potency [17]: inactive
- Potency [2]: inactive
- Potency [3]: inactive
- Potency [4]: inactive
- Potency [5]: inactive
- Potency [6]: inactive
- Potency [18]: inactive
- outcome [7]: inactive
- Potency [8]: inactive
- outcome [9]: inactive
- Potency [10]: inactive
- Potency [11]: inactive
- Potency [12]: inactive
- Potency [13]: inactive
- Potency [14]: inactive

SMILES: N=C1C=CC(=C(c2ccc(N)cc2)c2ccc(N)cc2)C=C1
- Potency [1]: inactive
- Potency [17]: 24.3 µM (active)
- Potency [3]: 0.0611 µM (active)
- Potency [4]: inactive
- Potency [5]: inactive
- Potency [6]: inactive
- Potency [18]: inactive
- outcome [7]: inactive
- Potency [8]: inactive
- outcome [9]: inactive
- Potency [10]: inactive
- Potency [11]: inactive
- Potency [12]: inactive
- Potency [13]: inactive
- Potency [14]: inactive

SMILES: CCc1cc(Cc2cc(CC)c(N)c(CC)c2)cc(CC)c1N
- Potency [1]: inactive
- Potency [17]: inactive
- Potency [3]: 27.3 µM (active)
- Potency [4]: inactive
- Potency [5]: inactive
- Potency [6]: inactive
- Potency [18]: inactive
- outcome [7]: inactive
- Potency [8]: inactive
- outcome [9]: inactive
- Potency [10]: inactive
- Potency [11]: inactive
- Potency [12]: inactive
- Potency [13]: inactive
- Potency [14]: inactive
- Potency [19]: 43.6 µM (active)

SMILES: C/C=C1/C(=O)C[C@H]2[C@@H]3CCC4=CC(=O)CC[C@]4(C)[C@H]3CC[C@]12C
- Potency [1]: inactive
- Potency [17]: inactive
- Potency [2]: inactive
- Potency [3]: inactive
- Potency [4]: inactive
- Potency [5]: inactive
- Potency [6]: inactive
- Potency [18]: inactive
- outcome [7]: inactive
- Potency [8]: inactive
- outcome [9]: inactive
- Potency [10]: inactive
- Potency [11]: inactive
- Potency [12]: inactive
- Potency [13]: inactive
- Potency [14]: inactive

SMILES: CCN(Cc1cccnc1)C(=O)c1cccc(Cl)c1[C@]1(C)C(=O)N(Cc2ccc(OC)cc2OC)c2ccc(Cl)cc21
- Potency [1]: inactive
- Potency [17]: 9.05 µM (active)
- Potency [2]: inactive
- Potency [3]: 8.07 µM (active)
- Potency [4]: inactive
- Potency [5]: inactive
- Potency [6]: inactive
- Potency [18]: inactive
- outcome [7]: inactive
- Potency [8]: inactive
- outcome [9]: inactive
- Potency [10]: inactive
- Potency [11]: inactive
- Potency [12]: inactive
- Potency [13]: inactive
- Potency [14]: inactive

SMILES: CN(C)[C@@H]1C(=O)C(C(N)=O)=C(O)[C@@]2(O)C(=O)C3=C(O)c4c(O)ccc(Cl)c4[C@@H](O)[C@H]3C[C@@H]12
- Potency [16]: inactive
- Potency [17]: inactive
- Potency [2]: inactive
- Potency [3]: inactive
- Potency [4]: inactive
- Potency [5]: inactive
- Potency [6]: inactive
- Potency [18]: inactive
- outcome [7]: inactive
- Potency [8]: inactive
- outcome [9]: inactive
- Potency [10]: inactive
- Potency [11]: inactive
- Potency [12]: inactive
- Potency [13]: inactive
- Potency [14]: inactive
- Potency [19]: inactive

SMILES: CCCCCCCCCOC(=O)c1ccc(O)cc1
- Potency [1]: inactive
- Potency [16]: 60.3 µM (active)
- Potency [3]: 4.27 µM (active)
- Potency [4]: inactive
- Potency [5]: inactive
- Potency [6]: inactive
- Potency [18]: inactive
- outcome [7]: inactive
- Potency [8]: inactive
- outcome [9]: inactive
- Potency [10]: inactive
- Potency [11]: inactive
- Potency [12]: inactive
- Potency [13]: inactive
- Potency [14]: inactive
